Screens from PubChem BioAssay.
GPR151 ag: activates the human receptor GPR151; Q8TDV0; PathHunter beta-arrestin GPR151 cells, luminescence; 650,000 compounds, 1% hits; activation, % at 11.2 µM; in the data active = activation above about 4.9%;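 note: 0% = median of compound wells and 100% = cells with positive control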
MITF primary: inhibitors of human MITF | O75030 | inhibition, % at 2.6 µM | AID 1259374 | AlphaScreen MITF homodimerization, bead proximity signal | 650,000 compounds, 0.91% hits; in the data active = inhibition above about 50%;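 note: 0% = vehicle wells with protein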
TEAD-YAP inh: TEAD-YAP interaction inhibition; 640,000 compounds, 1.4% hits; inhibition, % at 9.12 µM; HEK-TIYL cells, TEAD-Gal4/YAP UAS-luciferase luminescence; AID 1259422; in the data active = inhibition above about 32%;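 note: 0% = median of test compound wells and 100% = reference inhibitor wells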
FBW7 activator: activators of human E3 ligase FBW7 | normalized activity (activation), % at 26.1 µM | AlphaScreen FBW7–phospho-cyclin E peptide binding, activator screen | AID 1259310 | 650,000 compounds, 0.13% hits | Q969H0; in the data active = normalized activity above about 1.9%;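 note: purified mutant Fbw7 with reduced substrate affinity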
GPR151 conf act: human GPR151 activation, confirmation screen | shares compounds with GPR151 ag | GPR151 PathHunter beta-arrestin cells, luminescence, 90 min; % of EA-reagent control over plate median | activation, % at 11.2 µM | 6,700 tested, under 10 active | AID 1508609;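 active = mean percent activation across replicates above the confirmation screen cutoff of 4.91%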
GPR119 ag: activates human GPR119 in a GPR151 counter-screen; shares compounds with GPR151 ag; GPR119 PathHunter beta-arrestin cells, luminescence, 90 min; 0 = compound-well median, 100 = enzyme-acceptor control; activation, % at 11.2 µM; 6,700 compounds, 0.3% hits;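 active = mean percent activation in the counterscreen above 29.09%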;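 note: counterscreen on off-target GPR119 to flag nonselective hits from the GPR151 activator screen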
* marks the source's active call; other numbers are inactive results; · = not tested or not shown. Compounds with a hit are over-represented: about 3.5% of the library has one in this group of screens.

SMILES	GPR151 ag	MITF primary	TEAD-YAP inh	FBW7 activator	GPR151 conf act	GPR119 ag
CN(CC(=O)NC1CCCCCC1)c1nnc(N2CCCC2=O)s1	-2	9	-2	1	·	·
Cc1ccc(N2C(=O)C3C(C2=O)C2(C(C)C)C=CC3(C)CC2)cc1 (stereo not given)	0	12	1	0	·	·
Cn1nccc1Nc1nc(NCCCN2CCCC2=O)c2ncn(-c3ccsc3)c2n1	1	9	17	0	·	·
CCN(CCC(=O)Nc1cccc(Cl)c1)Cc1ccccc1	1	-9	-17	0	·	·
COc1ccc(CNC(=O)CCc2c(C)nc3c(c(C)nn3C(C)(C)C)c2C)cc1	7.2*	7	-17	0	-1	-9
CC(C)[C@@H](Cn1nc(-c2ccc(F)c(F)c2)ccc1=O)NC(=O)c1ccc(=O)[nH]n1	9.0*	6	0	0	0	5
CCOC(=O)C(Sc1nc2c(sc(=S)n2-c2ccccc2)c(=O)n1-c1ccccc1)C(C)=O (stereo not given)	0	0	4	0	·	·
Cc1ccc(C(=O)/C=C/C=C/C=C/N(C)C)o1	-1	16	-4	0	·	·
COc1ccc(NC(=O)COc2ccc(/C=N/n3c(C)nnc3C)cc2OC)cc1	1	9	-5	0	·	·
O=C(c1c(-c2ccccc2)oc2ccc(O)cc12)N1CCCCC1	4.9*	-6	-4	0	-1	-7
O=C(NCc1ccccn1)C1C2C=CC3(CN(Cc4ccccc4Cl)C(=O)C13)O2 (stereo not given)	-1	-14	0	0	·	·
CCC[C@@H]1NC(=O)[C@@H]2C[C@H](NCc3cc(C)ccc3F)CN2C1=O	9.4*	-2	-7	0	2	11
O=C(NCCc1ccc(O)cc1)c1csc(-c2cccs2)n1	6.4*	36	-3	0	0	5
O=C1CS/C(=N\N=C\c2ccc(O)cc2)N1	7.4*	9	-2	0	0	-6
Cc1nc(NC(=O)/C=C/c2ccccc2)sc1C(=O)Nc1cccnc1	9.1*	-7	12	0	0	-5
Cc1ccc(Cl)c2c1NC(=O)C21SCCS1	8.6*	3	-8	0	-1	2
O=[N+]([O-])c1cc(S(=O)(=O)N2CCOCC2)ccc1N/N=C/c1ccc2ncccc2c1	0	5	9	0	·	·
CCCN1Cc2cccc(C(=O)Nc3ccc(C)c(F)c3)c2C1=O	0	8	-2	0	·	·
Cc1nc2ccccc2c(=O)n1CC(=O)N1CCOCC1	-1	10	6	1	·	·
COc1ccc(S(=O)(=O)NC(C)C(=O)Nc2ccccc2)cc1 (stereo not given)	0	16	0	0	·	·
COc1cccc(OC)c1OCC(O)CN1CCN(c2ccccc2)CC1 (stereo not given)	6.3*	6	-4	0	0	16
Cc1ccc(CCC(=O)Nc2ccc([N+](=O)[O-])cc2Cl)o1	5.2*	5	4	0	-1	-8
O=C(NC(=O)c1ccccc1)Nc1ccc(Br)cc1	6.1*	-10	-20	0	-1	-11
COc1ccc(CCNc2nc(-c3ccc(OC)cc3)ncc2C)cc1	0	-3	0	0	·	·
Cc1nnc(SCC(=O)NCCC(c2ccccc2)c2ccccc2)s1	5.0*	-5	4	0	0	0
SMILES	GPR151 ag	MITF primary	TEAD-YAP inh	FBW7 activator	GPR151 conf act	GPR119 ag
O=C(Nc1nc(CN2CCc3ccccc3C2)cs1)c1ccc(F)cc1F	1	-2	-5	0	·	·
CCc1ccc(C2=CC(c3ccc(Cl)cc3)n3nnnc3N2)cc1 (stereo not given)	2	6	6	0	·	·
CCc1ccc(CNc2ccc(NC(C)=O)cc2)cc1	0	-5	-11	0	·	·
[O-]/[N+](=C\c1ccncc1)c1ccc(Cl)cc1	5.2*	-1	5	0	2	13
COc1cccc(OC)c1-c1[nH]nc2nc(-c3ccc(=O)[nH]c3)ccc12	6.7*	1	7	0	-1	-4
COc1cc2c(cc1OC)C(COc1ccc(F)cc1)NCC2 (stereo not given)	7.1*	1	6	0	0	1
